Among the data in ChEMBL document CHEMBL1961873, “Compounds: GSK PKIS; Assays: Nanosyn kinase panel” (2012) are inhibition values, retold here.

Assay [1] concerns the target T1, Tyrosine-protein kinase receptor TYRO3 (Homo sapiens) (UniProt Q06418).
T1 sequence (whole entry): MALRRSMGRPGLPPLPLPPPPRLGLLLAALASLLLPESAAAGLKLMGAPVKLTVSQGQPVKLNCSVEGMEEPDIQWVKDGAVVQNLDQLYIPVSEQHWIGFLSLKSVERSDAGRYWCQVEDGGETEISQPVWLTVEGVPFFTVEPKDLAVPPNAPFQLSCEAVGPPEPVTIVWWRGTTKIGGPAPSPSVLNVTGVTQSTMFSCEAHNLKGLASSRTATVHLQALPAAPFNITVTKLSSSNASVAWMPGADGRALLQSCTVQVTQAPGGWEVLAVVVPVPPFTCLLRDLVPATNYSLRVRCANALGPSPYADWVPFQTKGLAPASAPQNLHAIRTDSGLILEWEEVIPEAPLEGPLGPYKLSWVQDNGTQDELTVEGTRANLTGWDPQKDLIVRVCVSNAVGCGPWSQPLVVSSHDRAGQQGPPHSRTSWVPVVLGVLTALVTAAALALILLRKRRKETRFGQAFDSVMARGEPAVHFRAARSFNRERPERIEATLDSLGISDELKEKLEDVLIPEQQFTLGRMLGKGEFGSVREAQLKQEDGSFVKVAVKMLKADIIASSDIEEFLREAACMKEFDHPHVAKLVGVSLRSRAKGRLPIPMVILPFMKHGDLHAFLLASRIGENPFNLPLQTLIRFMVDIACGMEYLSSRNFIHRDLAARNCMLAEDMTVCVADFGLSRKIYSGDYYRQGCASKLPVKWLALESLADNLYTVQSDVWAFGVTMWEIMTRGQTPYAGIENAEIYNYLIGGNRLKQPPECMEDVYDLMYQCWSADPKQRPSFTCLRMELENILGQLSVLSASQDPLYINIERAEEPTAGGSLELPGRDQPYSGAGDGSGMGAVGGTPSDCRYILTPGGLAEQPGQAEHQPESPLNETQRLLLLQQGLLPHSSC
Particulars: at 1 µM.

For assay [2], the target named is Tyrosine-protein kinase Yes (Homo sapiens) (UniProt P07947). The note with it: at 0.1 µM.
Chain of Tyrosine-protein kinase Yes (Homo sapiens) (P07947 2-543 limits assumed): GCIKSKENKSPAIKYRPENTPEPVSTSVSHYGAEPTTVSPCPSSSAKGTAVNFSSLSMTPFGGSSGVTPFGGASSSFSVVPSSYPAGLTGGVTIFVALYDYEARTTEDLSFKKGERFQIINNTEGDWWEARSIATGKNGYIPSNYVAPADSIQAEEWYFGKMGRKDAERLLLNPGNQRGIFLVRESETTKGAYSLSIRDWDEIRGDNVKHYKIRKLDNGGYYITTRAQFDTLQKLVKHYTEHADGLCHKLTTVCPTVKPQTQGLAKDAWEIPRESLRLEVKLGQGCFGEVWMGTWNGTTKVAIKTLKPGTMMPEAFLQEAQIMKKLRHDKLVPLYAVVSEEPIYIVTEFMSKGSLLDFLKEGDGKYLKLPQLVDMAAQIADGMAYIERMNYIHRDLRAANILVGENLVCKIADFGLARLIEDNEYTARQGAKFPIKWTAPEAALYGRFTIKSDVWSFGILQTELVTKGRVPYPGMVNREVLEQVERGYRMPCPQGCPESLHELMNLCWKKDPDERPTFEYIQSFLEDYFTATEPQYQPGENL
Assay [3] shares this target. The note with it: at 1 µM.
Assay [4] has as its target T2, Tyrosine-protein kinase ZAP-70 (Homo sapiens) (UniProt P43403).
T2 sequence (whole entry): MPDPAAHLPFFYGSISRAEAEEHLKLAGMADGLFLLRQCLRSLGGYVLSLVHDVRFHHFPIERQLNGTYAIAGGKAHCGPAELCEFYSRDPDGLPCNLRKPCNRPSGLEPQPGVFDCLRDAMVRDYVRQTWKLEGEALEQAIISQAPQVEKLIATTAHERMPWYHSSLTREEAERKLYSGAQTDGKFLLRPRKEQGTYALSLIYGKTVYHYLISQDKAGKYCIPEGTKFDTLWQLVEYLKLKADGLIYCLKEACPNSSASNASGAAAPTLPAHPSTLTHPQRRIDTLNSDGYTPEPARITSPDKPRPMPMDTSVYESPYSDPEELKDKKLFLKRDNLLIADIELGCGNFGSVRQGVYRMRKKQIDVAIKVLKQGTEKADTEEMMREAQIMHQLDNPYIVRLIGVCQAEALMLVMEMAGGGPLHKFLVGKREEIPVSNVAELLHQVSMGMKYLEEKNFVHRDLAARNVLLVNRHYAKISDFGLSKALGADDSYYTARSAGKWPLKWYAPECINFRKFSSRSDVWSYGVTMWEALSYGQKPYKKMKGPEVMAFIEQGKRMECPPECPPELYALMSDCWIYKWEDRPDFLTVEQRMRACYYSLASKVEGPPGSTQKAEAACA
Particulars: at 0.1 µM.

Assay [5] has as its target T2, Tyrosine-protein kinase ZAP-70 (Homo sapiens). The note with it: at 1 µM.
The target of assay [6] is Serine/threonine-protein kinase B-raf (Homo sapiens) (UniProt P15056). Particulars: at 0.1 µM.
Chain of Serine/threonine-protein kinase B-raf (Homo sapiens) (P15056 whole entry): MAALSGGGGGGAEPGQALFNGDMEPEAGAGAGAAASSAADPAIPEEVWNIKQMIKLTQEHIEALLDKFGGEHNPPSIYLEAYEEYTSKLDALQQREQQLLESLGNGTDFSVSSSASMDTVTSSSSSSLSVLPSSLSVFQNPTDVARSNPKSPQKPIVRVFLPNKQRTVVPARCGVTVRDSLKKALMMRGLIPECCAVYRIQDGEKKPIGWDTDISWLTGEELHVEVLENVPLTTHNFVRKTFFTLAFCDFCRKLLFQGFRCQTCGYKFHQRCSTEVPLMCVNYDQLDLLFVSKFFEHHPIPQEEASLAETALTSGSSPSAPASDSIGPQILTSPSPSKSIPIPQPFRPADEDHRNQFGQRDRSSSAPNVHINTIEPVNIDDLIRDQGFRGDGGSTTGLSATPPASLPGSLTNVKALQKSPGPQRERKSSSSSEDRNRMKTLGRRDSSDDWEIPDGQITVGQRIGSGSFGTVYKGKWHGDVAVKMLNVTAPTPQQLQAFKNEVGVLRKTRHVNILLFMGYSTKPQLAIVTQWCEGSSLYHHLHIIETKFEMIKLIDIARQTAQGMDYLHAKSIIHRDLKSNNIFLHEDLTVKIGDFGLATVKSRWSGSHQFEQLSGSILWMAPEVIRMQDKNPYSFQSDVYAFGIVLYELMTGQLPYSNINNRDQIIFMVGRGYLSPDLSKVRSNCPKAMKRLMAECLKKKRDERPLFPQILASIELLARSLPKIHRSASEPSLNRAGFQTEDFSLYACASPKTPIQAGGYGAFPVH
For assay [7] the target is unchanged. The note with it: at 1 µM.
Assay [8] has as its system Serine/threonine-protein kinase B-raf (Homo sapiens), P15056 [V600E]. Particulars: at 0.1 µM.
The test system is the same in assay [9]. Particulars: at 1 µM.
Assay [10] addresses RAF proto-oncogene serine/threonine-protein kinase (Homo sapiens) (UniProt P04049). Particulars: at 0.1 µM.
The target is the same in assay [11]. The note with it: at 1 µM.
Assay [12] addresses T3, Interleukin-1 receptor-associated kinase 4 (Homo sapiens) (UniProt Q9NWZ3).
T3 sequence (whole entry): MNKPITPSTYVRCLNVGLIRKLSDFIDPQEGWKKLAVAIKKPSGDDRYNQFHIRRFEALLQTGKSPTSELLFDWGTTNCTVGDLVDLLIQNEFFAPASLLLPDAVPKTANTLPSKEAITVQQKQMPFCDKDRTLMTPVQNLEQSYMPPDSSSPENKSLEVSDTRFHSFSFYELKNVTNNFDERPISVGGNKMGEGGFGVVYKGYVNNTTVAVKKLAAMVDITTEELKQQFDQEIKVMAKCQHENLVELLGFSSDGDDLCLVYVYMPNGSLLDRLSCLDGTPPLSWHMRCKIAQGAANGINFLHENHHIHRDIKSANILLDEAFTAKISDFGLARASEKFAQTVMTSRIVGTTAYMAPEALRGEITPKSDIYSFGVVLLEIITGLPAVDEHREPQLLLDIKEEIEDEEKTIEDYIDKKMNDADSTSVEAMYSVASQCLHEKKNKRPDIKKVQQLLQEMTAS
The note with it: at 0.1 µM.

The target in assay [13] is T3, Interleukin-1 receptor-associated kinase 4 (Homo sapiens). Particulars: at 1 µM.
Assay [14] addresses Leucine-rich repeat serine/threonine-protein kinase 2 (Homo sapiens) (UniProt Q5S007). The note with it: at 0.1 µM.
The target is the same in assay [15]. The note with it: at 1 µM.
Assay [16] deals with Leucine-rich repeat serine/threonine-protein kinase 2 (Homo sapiens), Q5S007 [G2019S]. Particulars: at 0.1 µM.
Chain of Leucine-rich repeat serine/threonine-protein kinase 2 (Homo sapiens), Q5S007 [G2019S] (Q5S007 whole entry G2019S): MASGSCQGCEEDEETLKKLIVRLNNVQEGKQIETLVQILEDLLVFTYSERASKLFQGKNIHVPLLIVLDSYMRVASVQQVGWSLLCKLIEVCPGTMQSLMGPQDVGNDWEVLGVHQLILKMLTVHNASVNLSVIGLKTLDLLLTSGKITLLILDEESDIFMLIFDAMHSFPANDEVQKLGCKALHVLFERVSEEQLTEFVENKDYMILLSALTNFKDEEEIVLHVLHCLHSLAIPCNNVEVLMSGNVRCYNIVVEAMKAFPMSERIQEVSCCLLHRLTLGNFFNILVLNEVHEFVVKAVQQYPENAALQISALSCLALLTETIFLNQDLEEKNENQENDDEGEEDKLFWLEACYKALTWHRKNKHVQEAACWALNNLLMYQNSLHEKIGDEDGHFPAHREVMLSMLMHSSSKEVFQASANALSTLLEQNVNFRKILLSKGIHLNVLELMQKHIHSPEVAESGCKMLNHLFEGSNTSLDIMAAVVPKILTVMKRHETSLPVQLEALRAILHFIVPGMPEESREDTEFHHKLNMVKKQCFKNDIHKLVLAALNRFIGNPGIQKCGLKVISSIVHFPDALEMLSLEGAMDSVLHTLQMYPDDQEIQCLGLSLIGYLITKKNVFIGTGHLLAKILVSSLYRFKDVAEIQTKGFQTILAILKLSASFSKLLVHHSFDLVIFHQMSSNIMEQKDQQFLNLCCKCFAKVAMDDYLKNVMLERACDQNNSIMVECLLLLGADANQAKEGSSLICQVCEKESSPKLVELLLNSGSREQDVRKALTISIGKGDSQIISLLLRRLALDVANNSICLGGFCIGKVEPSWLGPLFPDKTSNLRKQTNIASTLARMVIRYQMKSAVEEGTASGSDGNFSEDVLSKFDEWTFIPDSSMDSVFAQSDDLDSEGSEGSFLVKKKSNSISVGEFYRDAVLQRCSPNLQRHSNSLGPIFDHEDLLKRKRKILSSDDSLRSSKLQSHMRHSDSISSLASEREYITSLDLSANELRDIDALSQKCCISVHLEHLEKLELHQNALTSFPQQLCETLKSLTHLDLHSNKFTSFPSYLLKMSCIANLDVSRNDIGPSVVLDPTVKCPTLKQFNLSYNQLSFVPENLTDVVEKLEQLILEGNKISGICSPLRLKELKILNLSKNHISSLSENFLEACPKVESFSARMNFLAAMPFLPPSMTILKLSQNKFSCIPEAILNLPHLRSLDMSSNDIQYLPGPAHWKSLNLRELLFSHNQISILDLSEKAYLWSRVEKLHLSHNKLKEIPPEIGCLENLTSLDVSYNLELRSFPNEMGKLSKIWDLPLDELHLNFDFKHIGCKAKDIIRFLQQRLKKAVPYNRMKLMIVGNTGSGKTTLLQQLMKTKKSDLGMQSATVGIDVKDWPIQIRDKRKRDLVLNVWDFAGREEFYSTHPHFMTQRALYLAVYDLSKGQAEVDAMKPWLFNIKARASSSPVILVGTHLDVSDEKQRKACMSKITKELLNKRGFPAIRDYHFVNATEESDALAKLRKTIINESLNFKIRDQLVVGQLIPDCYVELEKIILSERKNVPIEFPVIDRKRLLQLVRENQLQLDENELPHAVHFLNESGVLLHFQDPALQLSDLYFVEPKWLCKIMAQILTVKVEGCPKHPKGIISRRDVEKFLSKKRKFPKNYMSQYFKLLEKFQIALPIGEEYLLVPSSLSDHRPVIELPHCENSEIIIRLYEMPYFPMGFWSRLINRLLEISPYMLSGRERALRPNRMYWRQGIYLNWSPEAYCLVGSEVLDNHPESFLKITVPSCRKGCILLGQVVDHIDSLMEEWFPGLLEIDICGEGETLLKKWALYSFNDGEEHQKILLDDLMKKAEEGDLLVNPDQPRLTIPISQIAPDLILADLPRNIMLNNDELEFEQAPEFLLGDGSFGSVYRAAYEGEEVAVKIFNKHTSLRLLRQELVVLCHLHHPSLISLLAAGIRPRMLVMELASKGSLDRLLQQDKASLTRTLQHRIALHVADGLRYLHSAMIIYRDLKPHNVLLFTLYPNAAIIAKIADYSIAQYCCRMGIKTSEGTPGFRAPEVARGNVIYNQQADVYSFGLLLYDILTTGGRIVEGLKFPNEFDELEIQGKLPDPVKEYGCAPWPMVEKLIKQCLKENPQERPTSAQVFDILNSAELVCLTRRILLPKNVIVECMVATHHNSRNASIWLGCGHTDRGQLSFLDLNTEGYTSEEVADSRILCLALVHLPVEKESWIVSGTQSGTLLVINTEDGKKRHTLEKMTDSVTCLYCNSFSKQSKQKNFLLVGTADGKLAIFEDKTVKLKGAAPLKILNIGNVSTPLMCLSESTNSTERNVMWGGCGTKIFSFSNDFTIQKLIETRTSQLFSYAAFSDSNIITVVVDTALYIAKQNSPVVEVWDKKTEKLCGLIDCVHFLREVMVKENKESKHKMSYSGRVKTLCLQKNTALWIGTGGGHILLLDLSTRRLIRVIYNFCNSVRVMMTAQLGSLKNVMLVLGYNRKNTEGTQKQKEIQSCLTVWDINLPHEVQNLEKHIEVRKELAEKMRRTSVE
Assay [17] has the same test system. Particulars: at 1 µM.

Molecules are shown by their SMILES.

Chain of Leucine-rich repeat serine/threonine-protein kinase 2 (Homo sapiens) (Q5S007 whole entry): as the sequence (Q5S007 whole entry G2019S) above, with S2019G counted along it
Chain of RAF proto-oncogene serine/threonine-protein kinase (Homo sapiens) (P04049 whole entry): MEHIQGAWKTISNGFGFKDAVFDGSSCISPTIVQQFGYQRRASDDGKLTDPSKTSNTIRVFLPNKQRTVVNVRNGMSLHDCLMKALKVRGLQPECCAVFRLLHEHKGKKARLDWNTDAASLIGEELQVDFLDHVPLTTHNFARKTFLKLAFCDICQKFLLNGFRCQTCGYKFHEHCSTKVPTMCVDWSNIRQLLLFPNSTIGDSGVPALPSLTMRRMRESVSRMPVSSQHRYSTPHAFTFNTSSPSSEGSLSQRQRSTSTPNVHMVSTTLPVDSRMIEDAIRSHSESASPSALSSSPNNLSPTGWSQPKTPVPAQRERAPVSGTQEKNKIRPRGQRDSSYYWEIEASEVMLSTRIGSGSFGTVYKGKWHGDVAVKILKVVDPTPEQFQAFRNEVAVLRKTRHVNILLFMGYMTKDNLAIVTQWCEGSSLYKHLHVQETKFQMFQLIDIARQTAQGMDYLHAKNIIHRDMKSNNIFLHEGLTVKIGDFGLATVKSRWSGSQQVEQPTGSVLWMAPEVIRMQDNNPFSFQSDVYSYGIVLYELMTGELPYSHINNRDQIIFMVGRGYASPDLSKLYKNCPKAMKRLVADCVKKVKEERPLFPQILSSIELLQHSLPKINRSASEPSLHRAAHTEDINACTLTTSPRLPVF
Chain of Serine/threonine-protein kinase B-raf (Homo sapiens), P15056 [V600E] (P15056 whole entry V600E): as the sequence (P15056 whole entry) above, with V600E counted along it

Regarding `Fc1ccc(-c2ncn(C3CCNCC3)c2-c2ccnc(Oc3ccccc3)n2)cc1`, the inhibition in assay [1] is 0.47%; in assay [2], 1.72%; in assay [3], -0.9%; in assay [4], -4.16%; in assay [5], -3.08%; in [6], 2.53%. In addition, the inhibition in assay [7] is 4.3%; in assay [8], 2.57%; in assay [9] it was 4.15%; in assay [10], -1.35%; in [11], 1.07%; in [12] it was 0.54%. Moreover, the inhibition in [13] is 0.35%; in assay [14], -5.14%; in assay [15], -7.49%; in assay [16], -2.28%; in [17] it was -0.98%.

For `COc1cccc(-n2ncc3c(N/N=C/c4ccncc4)ncnc32)c1`, the inhibition was 41.6% in assay [1]; 26.7% in assay [2]; 73% in [3]; 2.84% in [4]; 3.98% in assay [5]; 10.3% in assay [6]. Further, the inhibition in assay [7] is 21.5%; in [8] it was 11%; in assay [9], 23.1%; in assay [10], -6.75%; in assay [11] it was 3.93%; in assay [12] it was 2.61%. Besides, the inhibition in [13] amounted to 4.07%; in [14] it was 4.32%; in assay [15] it was 16.6%; in [16] it was 7.97%; in assay [17], 37.4%.

For the molecule `CCn1c(-c2nonc2N)nc2c(C#CC(C)(C)O)nc(O[C@@H](CN)c3ccccc3)cc21`, the inhibition is 6.97% in [1]; 2.89% in assay [2]; 23.8% in assay [3]; 0.99% in [4]; 1.24% in [5]; -0.9% in assay [6]. Besides, the inhibition in assay [7] is 5.48%; in [8] it was -1.97%; in assay [9], 6.51%; in assay [10], -3.13%; in assay [11], -0.12%; in assay [12], 2.57%. For the same molecule, the inhibition in [13] is -0.97%; in assay [14], 1.02%; in assay [15], 12.4%; in [16], 5.6%; in assay [17] it was 35.9%.

With `COc1cc2c(cc1Nc1nc(Nc3ccsc3C(N)=O)c3cc[nH]c3n1)N(C(=O)CN(C)C)CCC2`, the inhibition is 1.43% in assay [2]; 2.18% in [3]; -0.11% in assay [4]; 1.86% in assay [5]; -0.02% in [6]; 1.67% in [7]. Besides, the inhibition in [8] was 0.32%; in assay [9], 0.47%; in [10] it was -0.98%; in assay [11], -4.6%; in assay [12], -1.66%; in assay [13], -1.26%. Further, the inhibition in assay [14] was 80.8%; in assay [15], 86.2%; in assay [16] it was 63%; in [17] it was 61.2%.

For `NS(=O)(=O)c1ccc(-c2ccc3c(NC(=O)C4CC4)n[nH]c3c2)cc1`, the inhibition came to 13% in assay [1]; 0.69% in [2]; 2.38% in assay [3]; 0.78% in assay [4]; 0.22% in assay [5]; 2.45% in assay [6]. In addition, the inhibition in assay [7] is 5.35%; in assay [8], 2.03%; in [9], 3.48%; in [10] it was 4.2%; in assay [11] it was 9.01%; in assay [12] it was -1.93%. Further, the inhibition turned out to be 1.48% in [13]; 2.77% in assay [14]; 2.56% in assay [15]; 3.47% in [16]; 7.51% in assay [17].

In the case of `CCn1c(-c2nonc2N)nc2c(C#CC(C)(C)O)ncc(OC[C@@H]3CCCN3)c21`, the inhibition in [1] is 1.75%; in assay [2] it was -0.57%; in [3], 2.07%; in assay [5] it was -0.24%; in [6], 0.45%; in assay [7], 0.01%. Besides, the inhibition turned out to be 0.87% in [8]; 0.05% in assay [9]; 3.13% in assay [10]; 0.33% in assay [11]; 0.18% in [12]; 0.53% in [13]. For the same molecule, the inhibition is 0.96% in [14], 7.88% in assay [15], 2.98% in assay [16] and 12.5% in [17].

Consider `CCn1c(-c2nonc2N)nc2c(C#CCN)ncc(OCCCN)c21`, for which the inhibition in assay [1] was 3.68%; in [2], 0.61%; in assay [3], 3.6%; in [4], 2.74%; in assay [5] it was 2.46%; in assay [6] it was -4.66%. Further, the inhibition was -4.6% in assay [7]; -5.05% in assay [8]; -3.78% in assay [9]; 2.59% in assay [10]; 1.98% in [11]; 1.9% in assay [12]. Besides, the inhibition in assay [13] is -2%; in assay [14], 3.78%; in [15] it was 5.71%; in [16], 4.23%; in [17], 12.1%.
